Compound activity deposited in PubChem BioAssay by several laboratories.
Sampled rows, rich in hits. Any-hit rate of the full collection: about 5%.
SENP6 block: inhibitors of human SENP6 protease | Recombinant SENP6 catalytic domain, aminoluciferin luminescence | inhibition, % at 10 µM | 330,000 tested, 1.8% active | AID 2599;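 active means inhibition above about 50% at the single tested dose, limit read from the data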;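 further: plate controls were DMSO wells with enzyme for no effect and DMSO wells lacking enzyme for full effect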
SENP8 block-1: inhibitors of human SENP8 protease; recombinant SENP8, Nedd8 substrate fluorescence; inhibition, % at 20 µM; 360,000 tested, 0.64% active; AID 602440; in the data active means inhibition mostly above about 40%, no sharp cut-off; inactive means mostly below about 27%
Target sequence (Q96LD8 whole entry, looked up): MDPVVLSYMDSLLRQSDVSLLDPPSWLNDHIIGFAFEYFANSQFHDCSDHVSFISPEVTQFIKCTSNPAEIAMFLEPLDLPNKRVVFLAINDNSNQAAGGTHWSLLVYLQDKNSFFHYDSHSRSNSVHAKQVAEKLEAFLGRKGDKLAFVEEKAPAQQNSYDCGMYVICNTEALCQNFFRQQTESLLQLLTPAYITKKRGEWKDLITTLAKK
SENP7 block: inhibitors of human SENP7 protease. 330,000 tested, 1.5% active. Q9BQF6. inhibition, % at 5 µM. recombinant SENP7, Z-RLRGG-aminoluciferin luminescence, 40 min;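 active means inhibition above about 50% at the single test dose, limit read from the data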;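 further: plate controls were DMSO with enzyme for no effect and no enzyme buffer wells for full effect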
Target sequence (Q9BQF6 706-1050 limits assumed): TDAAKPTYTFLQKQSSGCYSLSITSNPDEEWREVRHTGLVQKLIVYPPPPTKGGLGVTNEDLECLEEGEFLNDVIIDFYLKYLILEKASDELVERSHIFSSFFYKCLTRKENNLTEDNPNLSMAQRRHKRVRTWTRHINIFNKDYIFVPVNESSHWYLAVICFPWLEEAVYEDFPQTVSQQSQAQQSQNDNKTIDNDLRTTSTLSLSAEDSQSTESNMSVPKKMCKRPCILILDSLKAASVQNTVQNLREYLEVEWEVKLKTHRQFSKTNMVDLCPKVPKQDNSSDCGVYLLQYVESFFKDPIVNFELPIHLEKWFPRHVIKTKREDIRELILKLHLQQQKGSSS
AHR activator: activates the human aryl hydrocarbon receptor; P35869; AHR-responsive luciferase reporter cells, luminescence; activation, % at 5 µM; 320,000 tested, 2.5% active; AID 2796; in the data active means activation above about 47%;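 further: 0% = vehicle wells and 100% = reference agonist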
EBI2 antag: EBI2 (human) antagonism | P32249 | EBI2 beta-arrestin recruitment, luminescence, 7a,25-OHC stimulated | inhibition, % at 5 µM | 360,000 tested, 0.81% active | AID 651636; in the data active means inhibition above about 38%;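 further: enzyme fragment complementation signal reports receptor beta-arrestin coupling in cells; 0% = agonist plus DMSO wells and 100% = wells without agonist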
SENP8 block-2: SENP8 protease inhibition; Q96LD8; purified SENP8, Z-RLRGG-aminoluciferin cleavage, luminescence; inhibition, % at 10 µM; 330,000 tested, 1.2% active; in the data active means inhibition above about 50%
SENP8 confirm: human SENP8 inhibition, confirmed; shares compounds with SENP7 block; Recombinant SENP8, Z-RLRGG-aminoluciferin luminescence, 60 min; inhibition, % at 12.5 µM; AID 488912; 6,200 tested, 40% active;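 active means mean inhibition across replicates above about 50%, limit read from the data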
SENP6 conf: confirmation of human SENP6 protease inhibitors; shares compounds with SENP7 block; recombinant SENP6, Z-RLRGG-aminoluciferin luminescence; inhibition, % at 12.5 µM; 6,200 tested, 58% active; AID 488915
SENP7 confirm: human SENP7 inhibition, confirmed; inhibition, % at 12.5 µM; recombinant SENP7, Z-RLRGG-aminoluciferin luminescence, 40 min; shares compounds with SENP7 block; 6,200 tested, 69% active; AID 488917
Casp3 select: inhibits human caspase-3 in SENP selectivity test. shares compounds with SENP7 block. purified caspase-3, Z-DEVD-aminoluciferin luminescence, 60 min. inhibition, % at 12.5 µM. 6,200 tested, 60% active;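 active means mean inhibition above about 50%, limit read from the data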;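 further: plate controls were enzyme with DMSO for no effect and wells without caspase-3 for full effect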
Luc interf: counter-screen for SENP inhibitors: luminescence interference. shares compounds with SENP7 block. 6,200 tested, 39% active. Pre-incubated SENP8/Z-RLRGG-aminoluciferin, luciferase luminescence interference. inhibition, % at 12.5 µM;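 active means mean inhibition above about 50% when retested at one dose, limit read from the data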;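 further: plate controls were DMSO wells with completed reaction for no effect and substrate without enzyme for full effect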
Active calls of the source: *; nt = not tested or not shown.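 How the source made its calls, unless noted: active means mean inhibition above about 50% in the one-dose retest (limit read from the data); inactive means the rest.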

SMILES	SENP6 block	SENP8 block-1	SENP7 block	AHR activator	EBI2 antag	SENP8 block-2	SENP8 confirm	SENP6 conf	SENP7 confirm	Casp3 select	Luc interf
O=C1C=C(c2ccc3c(c2)OCO3)C[C@@H](c2ccc(F)cc2)C1	-12	-400	7	13	12	0	nt	nt	nt	nt	nt
COc1cccc(-c2cc3nc(-c4ccccc4)cc(=O)n3[nH]2)c1	87*	-328	51*	36	8	85*	-9	85*	79*	84*	16
CCCC(=O)N1CCCC(c2cc(C(=O)NCc3cccnc3)no2)C1 (configuration not stated)	nt	14	nt	nt	4	nt	nt	nt	nt	nt	nt
CCCCCC(=O)NC(=S)Nc1ccc2oc(=O)ccc2c1	-29	-1	-5	5	5	-4	nt	nt	nt	nt	nt
Cc1nn(-c2ccc(F)cc2)c2sc(C(=O)O)cc12	-10	8	98*	6	-3	0	4	2	6	-3	-13
COc1ccc(NC(=O)c2cccc(Oc3ccccc3)c2)cn1	72*	12	62*	-2	-7	50	52*	52*	83*	45	41
CC(C)n1c(=O)c2ccccc2n1Cc1cn(Cc2cccnc2)nn1	nt	-376	nt	nt	-5	nt	nt	nt	nt	nt	nt
CN1C(=O)/C(=C/c2cn(CC(=O)N3CCCCC3)c3ccccc23)NC1=S	-7	-18	-8	nt	34	-8	nt	nt	nt	nt	nt
COc1ccc(NC(=O)N2CCc3ccccc32)cc1	95*	13	96*	16	-2	86*	93*	93*	99*	94*	91*
C[C@H](NC(=O)C1CCN(S(=O)(=O)c2ccccc2)CC1)C(=O)NCc1ccc(Cl)cc1Cl	2	7	6	3	9	-2	nt	nt	nt	nt	nt
CCCNc1c(NC(=O)c2ccc3c(c2)OCO3)c(=O)oc2ccccc12	-9	4	-2	1	-5	-2	nt	nt	nt	nt	nt
CC(C)NC(=S)N1CCN(c2ncccn2)CC1	-3	-1	8	1	-2	0	nt	nt	nt	nt	nt
O=C(O)COc1ccccc1/C=N/NC(=O)CSc1nnc(SCc2ccc(Cl)cc2)s1	66*	26	9	5	-3	45	36	49	67*	19	3
O=C1c2ccccc2C(=O)C1c1ccncc1	80*	41*	58*	4	5	64*	76*	71*	92*	91*	79*
O=C(Nc1cccc2ccccc12)N1CC=CCC1	65*	-426	42	10	-12	14	-6	-5	-11	1	2
CN(C)/C=C(\C=N\OCc1ccc(Cl)cc1Cl)C(=O)Nc1ccc(Cl)c(Cl)c1	-4	24	-6	1	8	-1	nt	nt	nt	nt	nt
COc1ccccc1N1CCN(C(=O)c2cccs2)CC1	-17	20	-3	0	-18	4	nt	nt	nt	nt	nt
CC(=O)Nc1cc2nn(-c3ccccc3)nc2cc1C	78*	-421	77*	55*	0	72*	26	45	87*	79*	26
O=c1[nH]c(Nc2ccc(F)cc2)cc2ccccc12	85*	-273	92*	13	-3	85*	52*	76*	48	10	9
CCc1ccc(NC(=O)Nc2cccc(OC)c2)cc1	2	10	56*	14	18	53*	21	51*	82*	48	59*
CC(C)C(=O)Nc1ccc(-c2nnc(-c3ccccc3)o2)cc1	61*	-311	76*	nt	17	58*	12	13	19	22	7
C=CCN(CC=C)Cc1cc(=O)oc2cc(C)cc(C)c12	nt	9	nt	nt	-2	nt	nt	nt	nt	nt	nt
N#Cc1c(N(CCO)CCO)nc(N)c2c(N)nc3c(c12)CC(=O)N3CC1CCCO1 (configuration not stated)	-13	-408	39	1	-2	67*	-6	3	-6	1	3
O=C(Nc1ccc(N2CCCCC2)cc1)C(Cl)c1ccccc1 (configuration not stated)	61*	12	54*	6	-1	34	14	15	15	28	26
O=C1NC2(CCCCC2)C(=O)N1Cc1ccc([N+](=O)[O-])cc1	-34	16	2	0	9	-9	nt	nt	nt	nt	nt
SMILES	SENP6 block	SENP8 block-1	SENP7 block	AHR activator	EBI2 antag	SENP8 block-2	SENP8 confirm	SENP6 conf	SENP7 confirm	Casp3 select	Luc interf
C/C=C/c1ccc2c(c1)O[C@H](CN(C)C(=O)NC1CCCC1)[C@H](C)CN([C@H](C)CO)S2(=O)=O	nt	14	nt	nt	0	nt	nt	nt	nt	nt	nt
Cc1cccc(NCc2cc(Cl)ccc2O)n1	-58	12	7	-2	1	-5	nt	nt	nt	nt	nt
N/C(=N\OC(=O)/C=C/c1ccccc1)c1ccccn1	95*	-2	96*	2	-3	88*	89*	90*	100*	94*	93*
Cc1nn(CC(=O)NC2CC2)c(C)c1S(=O)(=O)N(C)C	nt	8	nt	nt	-13	nt	nt	nt	nt	nt	nt
COC(=O)N/N=C/c1sc(N2CCCCC2)nc1-c1cccs1	7	-207	-2	43	-10	-4	nt	nt	nt	nt	nt
Cc1c(NC(=O)c2cccs2)cccc1NC(=O)c1cccs1	-3	-5	14	nt	-6	-4	nt	nt	nt	nt	nt
CN(C(=O)COC(=O)CSc1cc(Cl)ccc1Cl)c1c(N)n(Cc2ccccc2)c(=O)[nH]c1=O	-7	-7	14	-1	7	-2	nt	nt	nt	nt	nt
C[C@@H]1[C@@H](Sc2ccccc2)CC(=O)O[C@@H]1c1ccc(-c2ccccc2)cc1	-31	9	-13	-2	10	-10	nt	nt	nt	nt	nt
Cc1ccccc1-n1nc2c(c1NC(=O)COc1ccc(Cl)cc1)CS(=O)C2 (configuration not stated)	13	13	3	2	0	8	nt	nt	nt	nt	nt
Clc1ccc(/C=C/c2nc3ccccc3[nH]2)c(Cl)c1	100*	-273	99*	-6	15	97*	99*	100*	104*	98*	34
COc1cccc(NC(=O)CC(=O)c2ccc([N+](=O)[O-])cc2)c1	71*	22	58*	-3	10	69*	82*	80*	93*	72*	74*
COc1cccc(C(=O)Nc2ccc3c(C)cc(=O)oc3c2)c1	63*	-343	71*	nt	-8	16	13	15	11	29	7
